For 40 compounds, outcome and cAMP activity change results are on record in PubChem BioAssay (Tox21).

Records with an inconclusive call do not appear. Unmarked numbers belong to inactive results. The source made the active and inactive calls. The call rests on the fitted dose curve.
On the % scale 0 is the no-effect control and ±100 the full control effect.

The assay in a line: qHTS assay to identify small molecule agonists or antagonists of the thyroid stimulating hormone receptor (TSHR) signaling pathway - wild type cell line counter screen (AID 1259384). Particulars: HEK293 wild type, cAMP HTRF counter-screen, active compounds read high; series mostly up to 92.4 µM. The source says:
U.S. Tox21 Program National Center for Advancing Translational Sciences [NCATS] NIH Chemical Genomics Center [NCGC] U.S. Environmental Protection Agency [EPA] National Institutes of Environmental Health Sciences [NIEHS] National Toxicology Program [NTP] U.S. Food and Drug Administration [FDA] Tox21 Assay Overview: TSHR is the receptor for thyrotropin (thyroid stimulating hormone or TSH), a member of the glycoprotein hormone family. TSH is released by the anterior pituitary gland and is the main regulator of thyroid gland growth and development. Upon binding circulating thyrotropin, a G-protein signal cascade activates adenylyl cyclase and […] cAMP concentration is increased. cAMP is a key second messenger involved extensively in cellular signal transduction pathways associated with the majority of G-protein coupled receptors (GPCRs). The activation of these GPCRs by neurotransmitters, lipids, nucleotides, peptides and hormones results in the activation or the inhibition of plasma membrane-bound adenylate cyclase through heterotrimeric G-proteins. A cell-based TSHR-Hek293 assay can be used to identify TSHR agonists. To eliminate the false positive compounds identified from screening a cell-based TSHR-Hek293 cell line, cAMP assay in a wild type Hek293 cells was used as a counter screening.
Tox21 Assay Protocol Summary: Hek293 cells (wild type) were dispensed at 800 cells/4 uL/well in 1536-well white plates using a Multidrop dispenser. After the assay plates were incubated at a 37 C/5% CO2 incubator for 18 hrs, 23 nL of compounds dissolved in DMSO, positive controls or DMSO only was transferred to the assay plate by a pin tool, followed by 1 ul medium containing Ro20-1724. After 30 min of incubation at room temperature, 2.5 ul/well of cAMP-d2 and 2.5 ul/well of anti-cAMP-cryptate were added respectively into the assay plates using a Flying Reagent Dispenser. The plates were incubated at room temperature for 1 hr. The fluorescence intensity in the plates was measured using an Envision plate reader. Each test compound was measured at 15 concentrations and in triplicates.
In general terms: In qHTS, concentration-response curves come from the screen itself.
With `Cc1ncc(CSSCc2cnc(C)c(O)c2CO)c(CO)c1O`, the compound was classed as inactive.

On to `CC(C)(C)CC(C)(C)N`, for which the outcome was inactive.

As for `CC(C)COC(=O)C(C)C`, the compound was classed as inactive.

For `CC(C)CCCC(C)NCCC(C)C` (stereo not given), the compound was called inactive.

On to `FC(F)(F)C(F)(F)C(F)(F)C(F)(F)C(F)(F)C(F)(F)C(F)(F)C(F)(F)C(F)(F)C(F)(F)F`, for which the cAMP activity change is 1.74% [at 8.39 µM].

Turning to `CCCCCCCCCCC1CO1` (stereo not given), the result was inactive.

Regarding `C=C(C)[C@@H]1CCC2=CC(=O)C[C@@H](C)[C@]2(C)C1`, the outcome was inactive.

Consider `N#CCN(CC#N)CCN(CC#N)CC#N`, for which the outcome was inactive.

Consider `[O-][N+](=Nc1ccccc1)c1ccccc1`, for which the compound was called inactive.

Regarding `CN(C)C(=O)Nc1ccccc1`, the compound was called inactive.

`C=CCSCC1Nc2cc(Cl)c(S(N)(=O)=O)cc2S(=O)(=O)N1` (stereo not given): the call was inactive.

Consider `c1cc(CN2CCCCC2)cc(OCCCNc2nc3ccccc3s2)c1`, for which the result was inactive.

Turning to `CCCCCCCCCCCCI`, the compound was classed as inactive.

For `Nc1cc(N)cc(C(=O)O)c1`, the compound was classed as inactive.

In the case of `O=C(O)C(O)[C@H](O)[C@@H](O)[C@H](O)[C@H](O)CO` (stereo not given in full), the compound was classed as inactive.

As to `CC1=CCC2C(C1)C2(C)C` (stereo not given), the result was inactive.

Consider `c1ccc2cnncc2c1`, for which the call was inactive.

In the case of `CCC(C)OC(=O)N1CCCCC1CCO` (stereo not given), the result was inactive.

For the compound `Nc1nc(F)nc2c1ncn2[C@@H]1O[C@H](CO)[C@@H](O)[C@@H]1O`, the call was inactive.

For the compound `O=C(O)CCNC(=O)c1ccc(N=Nc2ccc(O)c(C(=O)O)c2)cc1`, the outcome was inactive.

Take `CC(=O)O[C@H](CC(=O)[O-])C[N+](C)(C)C`: the call was inactive.

Take `CCCc1ccccc1O`: the outcome was inactive.

Take `CCCCCCCCCCCCCCC`: the result was inactive.

In the case of `CC/C=C\C#N`, the call was inactive.

Turning to `CCC(C)(C)C1CCC(OC)CC1` (stereo not given), the compound was classed as inactive.

Take `CCC(=O)Nc1cccc(N)c1`: the outcome was inactive.

In the case of `CN(C)CCn1nnnc1SCC1=C(C(=O)O)N2C(=O)[C@@H](NC(=O)Cc3csc(N)n3)[C@H]2SC1`, the result was inactive.

`CC(C)c1cccc(O)c1`: the compound was called inactive.

In the case of `CCn1cc(C(=O)O)c(=O)c2cc(F)c(N3CCN(C)CC3)cc21`, the cAMP activity change was -4.11% [at 18.9 µM].

For the compound `CC1(C)SC(C)(C)SC(C)(C)S1`, the result was inactive.

On to `NC(=O)CCCCC1CCSS1` (stereo not given), for which the compound was classed as inactive.

Regarding `N[C@@H](CS)C(=O)O`, the result was inactive.

Consider `C#CC(O)C(CC)CCCC` (stereo not given), for which the result was inactive.

For `CCCCCCC(=O)OCC`, the result was inactive.

For `CC(C)[N+](C)(C)CC(O)COc1cccc2ccccc12` (stereo not given), the compound was called inactive.

As to `COC(=O)CCCCCCCCC(=O)OC`, the result was inactive.

As to `COc1cc(CCC(C)=O)ccc1O`, the compound was classed as inactive.

Consider `CCC(C(=O)NC(N)=O)c1ccccc1` (stereo not given), for which the result was inactive.

On to `CCOC(=O)Cn1c(=O)sc2cccc(Cl)c21`, for which the outcome was inactive.

`Cn1ccc2cc3c(cc21)CCN3C(=O)Nc1cccnc1`: the cAMP activity change is -0.339% [at 18.9 µM].
